The text below walks through data of PubChem BioAssay AID2284421 (EPA ToxCast).

One may read the AC50 as the midpoint of the concentration-response curve, whichever way the signal moves.

Activity calls are given as the source filed them. The calls were made as follows: active = hit-call score of the fitted dose curve at least 0.9, where 1 is the maximum; inactive = score below 0.9.

The test system of this assay is Brachyury (BRA) Protein Expression, Deisenroth Lab, TBXT (gene 6862). The experiment in a line: CCTE_Deisenroth_DEVTOX-GLR_Meso_BRA: CCTE's DevTox GLR-Meso Assay Evaluation of Brachyury (BRA) Protein Expression, Deisenroth Lab. On the procedure:
CCTE_Deisenroth_DEVTOX-GLR_Meso assay is a cell-based, multiplex-readout assay that uses RUES2-GLR, a human pluripotent cell line, with measurements taken at 48 hours after chemical dosing in a 384-well microplateCCTE_Deisenroth_DEVTOX-GLR_Meso_BRA is 1 of 4 assay components calculated from the CCTE_Deisenroth_DEVTOX-GLR_Meso assay and it measures an the percentage of cells in an mesoderm state. Using a type of inducible fluorescent protein reporter, gain-of-signal activity can be used to understand changes in gene expression with fluorescent microscopy. The percentage of BRA+ cells are determined by calculating the number of BRA+ cells divided by the cell count. To generalize the intended target to other relatable targets, this assay component is annotated to the transcription factor intended target family, where the subfamily is T-box protein.Data from the assay component CCTE_Deisenroth_DEVTOX-GLR_Meso_BRA was analyzed as 1 assay endpoint. The endpoint is the percent change in BRA+ cell population relative to the 0.2% DMSO control in the CCTE_Deisenroth_DEVTOX-GLR_Meso assay. Furthermore, this assay endpoint can be referred to as a primary readout, because this assay has produced multiple assay endpoints where this one serves as a measure of mesoderm differentiation.
All assay protocols are aligned to the DevTox GLR-Endo assay workflow. Cells are seeded into 384-well microplates for 24 hours prior to initiating differentiation in defined media for a total duration of 48 hours. A total of two chemical exposures are administered in 24-hour intervals during the 48-hour differentiation period. At the assay termination point, cells are fixed and stained with a fluorescent dye demarcating the nucleus. High-content imaging is used to acquire brightfield and fluorescent channel images across 5 fields per well. Cell identification and mean biomarker fluorescence intensities are calculated with image analysis software to determine the total cell counts for viability assessment and the biomarker expression frequency for each lineage-dependent assay. A typical experimental design tests a 10-point concentration series (1 nM - 200 uM) for 28 compounds in single technical replicate. Assay plate controls include non-differentiated pluripotent cells (baseline control), lineage-specific differentiated cells (differentiation control), and DMSO solvent exposed differentiated cells (solvent control). Experiments typically comprise a minimum of four experimental replicates (n=4).
Regarding `CC1(C)S[C@@H]2[C@H](NC(=O)Cc3ccccc3)C(=O)N2[C@H]1C(=O)O`, the call was inactive. On the same count and under the same terms, the same measure for `CC(C)(c1ccc(O)cc1)c1ccc(O)cc1`: “inactive”. Same read-out and setting: the same measure for `CC1=C(/C=C/C(C)=C/C=C/C(C)=C\C(=O)O)C(C)(C)CCC1`: “inactive”; for `CN(Cc1cnc2nc(N)nc(N)c2n1)c1ccc(C(=O)N[C@@H](CCC(=O)O)C(=O)O)cc1`: “inactive”; for `Nc1cccc2c1C(=O)N(C1CCC(=O)NC1=O)C2=O` (stereo unspecified): “inactive”. On to `CCCC(CCC)C(=O)O`, for which the compound was classed as inactive. As for `CS(=O)(=O)OCCCCOS(C)(=O)=O`, the compound was called inactive. Same read-out and setting: the same measure for `CC(=O)Nc1ccc(O)cc1`: “inactive”. Still for that read-out and setting: the same measure for `O=c1[nH]cc(F)c(=O)[nH]1`: “inactive”; for `Nc1nc2ncc(CNc3ccc(C(=O)N[C@@H](CCC(=O)O)C(=O)O)cc3)nc2c(=O)[nH]1`: “inactive”; for `CCN(CC)CCNC(=O)c1c(C)[nH]c(/C=C2\C(=O)Nc3ccc(F)cc32)c1C`: “inactive”.

For the compound `CC1=C(/C=C/C(C)=C/C=C/C(C)=C/C(=O)O)C(C)(C)CCC1`, the result was inactive.

Take `O=C1CCC(N2C(=O)c3ccccc3C2=O)C(=O)N1` (stereo unspecified): the result was inactive. Same read-out and setting: the entry for `O=C1NC(=O)C(c2ccccc2)(c2ccccc2)N1` is “inactive”; for `O=C1NS(=O)(=O)c2ccccc21` it is “inactive”. For `CC/C(=C(/CC)c1ccc(O)cc1)c1ccc(O)cc1`, the AC50 is 19.8 µM (active).
